# D1 potentiator – human D1 dopamine receptor positive modulation | HEK293 TREx D1 cells, calcium flux, dopamine EC20 potentiation | potentiation, % at 10 µM | hit rate 0.036% among 360,000 | AID 504651; in the data active = potentiation above about 30%; note: 0% is about no effect
# GRP78 ERSR act – ER stress response induction in glioma; U87-MG GRP78 promoter luciferase reporter, 16 h; Potency, µM, without a hit: at the highest dose activation, actives largely listed as activators; hit rate 0.02% among 420,000; AID 602332; active = well fitted activation curve with a large enough effect; inconclusive = small, poorly fitted or top-dose-only effect; inactive = no such curve, though single readings can be large or run the other way; note: potency is the fitted concentration of half-maximal effect; series mostly up to about 76 µM; % of control where 0% means no effect; nearly all actives have a fitted effect of over 35% in size
#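 ERSR induction read as luciferase luminescence (Bright-Glo, 10 min at room temperature) in stably transfected human U87-MG glioma cells exposed to compounds for 16 h, using GRP78 as sensor.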
# TRHR PAM – allosteric enhancers of human TRH receptor. hit rate 0.66% among 360,000. P34981. AID 493056. TRHR cells, fluo-8 calcium fluorescence, EC20 TRH enhancement. enhancement, % at 2 µM; in the data active = enhancement above about 30%; note: 0% is about no effect
# Target sequence (P34981 whole entry, looked up): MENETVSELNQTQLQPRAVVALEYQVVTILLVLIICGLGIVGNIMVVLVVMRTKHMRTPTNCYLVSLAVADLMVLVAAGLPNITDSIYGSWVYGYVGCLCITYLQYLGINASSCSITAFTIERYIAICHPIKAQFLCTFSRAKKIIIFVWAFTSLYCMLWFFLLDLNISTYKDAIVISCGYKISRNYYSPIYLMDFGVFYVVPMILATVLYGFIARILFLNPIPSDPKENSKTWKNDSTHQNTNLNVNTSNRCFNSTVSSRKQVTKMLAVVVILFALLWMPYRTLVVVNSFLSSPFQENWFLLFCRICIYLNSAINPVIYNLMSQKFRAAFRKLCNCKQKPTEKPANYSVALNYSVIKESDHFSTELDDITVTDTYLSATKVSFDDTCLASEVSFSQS
#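 Enhancer read-out: after compound pinning and an initial kinetic agonist-mode read, an EC20 of TRH (10 nM final) was injected and fluo-8 calcium signal (Ex 480/Em 530) followed at 1 s/cycle for 100 cycles in TRHR-expressing cells.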
# D1 ag – human D1 receptor agonism; hit rate 1% among 360,000; P21728; HEK293 T-REx D1 cells, calcium flux, agonist mode; activation, % at 2 µM; note: 0% is about no effect
#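 Inducible HEK293 T-REx D1 cells, force-coupled to calcium signalling, were plated at 4000 cells/well with tetracycline and held overnight at 30 C. After no-wash calcium dye loading, compound-evoked calcium rise over 180 s flagged agonists.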
# TRHR ag – activates the human TRH receptor; activation, % at 2 µM; AID 493084; TRHR cells, calcium flux fluo-8, FDSS agonist mode; P34981; hit rate 0.18% among 360,000; note: 0% is about no effect
#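 Fluo-8-loaded TRHR cells; 10 s baseline, compound added, kinetic Ca2+ fluorescence read 1/s, agonist mode.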
# D1 antagonist – blocks dopamine activation of the human D1 receptor; P21728; HEK293 TREx D1 cells, calcium flux, dopamine EC80; hits give low values; activity change, negative = inhibition, % at 10 µM; hit rate 3.2% among 360,000; in the data active = activity change below about -30%; note: % is set by controls: 0 for no effect and ±100 for the full control effect
#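 After overnight tetracycline induction at 30 C, force-coupled D1 HEK293 cells took up a no-wash calcium dye at room temperature. Compounds were added and monitored 180 s, and the response to EC80 dopamine was then recorded.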
# An asterisk follows results filed as active; ? = inconclusive; / = no result shown; ! = repeats disagree. A selection: hits, their analogues and other compounds. The true share with any hit is near 4%. Cut-off read from the data, not from the text of the source, unless noted: active = activation above about 30%; inactive = the rest.
SMILES,D1 potentiator,GRP78 ERSR act,TRHR PAM,D1 ag,TRHR ag,D1 antagonist
CCCOC(=O)c1ccc(NC(=O)c2cc(Cl)ccc2OC)cc1,-13,-5%,-5,11,1,5
CCn1c(C(Cc2ccccc2)NC(=O)COC)nc2ccccc21 (stereo unspecified),-8,-3%,-7,-3,0,-30*
CC(C)NC(=O)CNc1ccc(C(F)(F)F)cc1[N+](=O)[O-],-14,3%,0,2,0,-30*
O=C(c1ccc2c(c1)CCN2S(=O)(=O)c1ccc(Cl)cc1)N1CCN(c2ccc(F)cc2)CC1,2,-1%,-4,0,1,-4
O=C(CN(C(=O)CNC(=O)c1cccs1)c1cccc(F)c1)NC1CCCC1,0,0%,-3,2,1,10
OC(COc1ccccc1)CN1CCN(c2ccccc2)CC1 (stereo unspecified),/,-1%,/,/,/,/
COc1cc(C(=O)N2CCN(C(=O)c3ccco3)CC2)c([N+](=O)[O-])cc1OC,-4,-4%,-4,1,0,-3
COc1cc2c(cc1Cl)/C(=C\CCN(C)C)c1ccccc1S2,-5,-3%,-1,14,0,-41*
COc1cc(C)nc(NS(=O)(=O)c2ccccc2)n1,-2,-4%,23,2,0,-37*
CC(=Nc1ccc(C)cc1C)c1sc2ccccc2c1O,-6,-7%,0,21,5,-12
COc1ccc(Nc2c3c(nc4ccccc24)CCC3)c(OC)c1,-8,-5%,-13,1,0,-1
CCOc1cc2c(cc1OCC)C(C(=O)O)C(c1cc(Br)c(O)c(OC)c1)N(C)C2=O (stereo unspecified),-2,-7%,-2,1,0,-32*
CCOC(=O)c1c(NC(=O)CCCOc2ccccc2C)sc2c1CCC(C)C2 (stereo unspecified),-1,-3%,33*,2,0,-1
CC(C)(C)c1ccc(C(=O)NCC(c2cccs2)S(=O)(=O)c2cccs2)cc1 (stereo unspecified),4,2%,45*,2,0,13
Cc1ccccc1C(=O)N1CCc2c(cnc(C)c2CNC(=O)CN2CCCCC2)C1,/,-2%,/,/,/,/
O=C(C[n+]1ccccc1Br)c1ccc(-c2ccccc2)cc1,/,7%,/,/,/,/
CC(=O)c1ccc(NC(=O)c2ccc(C)c(Br)c2)cc1,-8,2%,8,13,-2,-3
Cc1ccc(C)c(NC(=O)NCc2ccc3c(c2)CCN3C(=O)c2ccccc2)c1,-1,-4%,2,0,0,-6
CCn1c(SCC(=O)N/N=C/C=C\c2ccco2)nc2ccccc21,-6,-2%,-7,3,0,-35*
C(=C1NCCN1)c1cccc2ccccc12,/,-3%,/,/,/,/
Cc1ccc(NC(=O)C2CCN(C(=O)c3ccco3)CC2)cc1,0,2%,11,-1,0,-15
CN(C)CC/C=C1/c2cc(F)ccc2Sc2ccc(Cl)cc21,/,-10%,/,/,/,/
CCOC(=O)C1=C(C)N(CCCC(=O)O)C(=O)NC1c1ccccc1OS(=O)(=O)c1ccc(C)cc1 (stereo unspecified),-6,-4%,0,-3,0,0
COc1cc(/C=C(\C#N)C(=O)Nc2ccc3c(c2)OCCO3)ccc1O,0,?,-4,41*,16,3
Cc1ccc(OCCn2c(C)c(/C=N/n3cnnc3)c3ccccc32)cc1,-12,-9%,-5,3,0,-34*
SMILES,D1 potentiator,GRP78 ERSR act,TRHR PAM,D1 ag,TRHR ag,D1 antagonist
Cn1c2ccccc2c(=O)c2c(=O)n(-c3ccccc3)c(C3CCCCC3)nc21,19,-5%,6,1,-1,70
CC(C)C[C@H](NC(=O)CCCn1nnc2ccccc2c1=O)C(=O)O,-6,1%,-2,1,0,-18
COc1ccccc1-c1nnc(SCC(=O)NC2CC2)n1C,/,-3%,11,6,0,-59*
CCCc1c(C)c2ccccc2[nH]c1=O,-7,-1%,41*,1,-1,-6
Cc1ccc(C2NC(=O)CCC2[N+](=O)[O-])cc1 (stereo unspecified),-3,-1%,22,4,-1,23
CC(=O)Nc1ccc(NC(=O)c2nc(S(=O)(=O)Cc3ccc(F)cc3)ncc2Cl)cc1,-1,-10%,-1,-2,0,-4
Cc1nc(CC(=O)Nc2cc(Cl)ccc2C)cs1,5,-5%,1,-1,0,3
O=S(=O)(c1ccccc1)N1CCN(S(=O)(=O)N2CCCCC2)CC1,-2,0%,0,2,1,10
COc1ccc(Nc2oc(COc3ccc(C)cc3)nc2C#N)cc1,-4,?,-1,1,0,-2
CCCN1CCN(C(=O)Cn2ncc3c4ccccc4n(Cc4cccc(Cl)c4)c3c2=O)CC1,2,-2%,1,1,1,-5
C=CCN1C(=O)/C(=C/c2ccc(OCC(=O)O)cc2)S/C1=N/c1nccs1,-4,-1%,13,4,-1,-11
CCOC(=O)c1cc2sccc2n1CC(=O)Nc1ccc(OC)cc1OC,-3,-3%,20,7,0,-39*
COc1ccccc1NC(=S)NNC(=O)c1nn(C)c(C)c1Cl,-6,3%,-20,1,0,-49*
S=C(NCCCc1cnc[nH]1)NCCCN(Cc1ccc(Cl)cc1)c1cc(-c2ccccc2)ccn1,/,-3%,/,/,/,/
CC(C)CNC(=O)c1ccc2c(c1)C(=O)N(Cc1ccco1)C2=O,5,0%,15,1,0,6
CSCC[C@@H](C(=O)NCCCCCCCCCCC(=O)N1CCNCC1)n1cc(CCO)nn1,-9,-3%,2,2,0,-36*
CCOc1ccccc1CNCc1ccc(F)cc1,0,-8%,-2,4,1,-31*
CC(Sc1nc2ccccc2c(=O)n1CC1CCCO1)C(=O)N(C)c1ccccc1 (stereo unspecified),-3,-5%,-5,0,-1,3
Cc1ccc(SC(C)C(=O)Nc2ccc(S(=O)(=O)N3CCOCC3)cc2)cc1 (stereo unspecified),-2,-4%,0,46*,4,5
CSc1ccc(/C=C(\C#N)C(=O)NC2CCCCC2)cc1,-1,-1%,4,4,0,5
CCCCc1n[nH]c2c1/C(=N/OCC)CC(C)(C)C2,35*,-6%,6,62*,-1,62

# From PubChem BioAssay
